High-throughput results: PubChem, Broad Institute
SIRT5 block = SIRT5 desuccinylase inhibitors, primary screen, biochemical, fluorescence imaging, single point, set 5. hit rate 1.1% among 330,000. Purified SirT5, succinyl-peptide AMC, trypsin-coupled fluorescence. inhibition, % at 15 µM. NAD-dependent protein deacylase sirtuin-5, mitochondrial (Homo sapiens), Q9NXA8; in the data active = inhibition above about 15%; inconclusive = no clear call, values can overlap the other calls
Target sequence (Q9NXA8 whole entry, looked up): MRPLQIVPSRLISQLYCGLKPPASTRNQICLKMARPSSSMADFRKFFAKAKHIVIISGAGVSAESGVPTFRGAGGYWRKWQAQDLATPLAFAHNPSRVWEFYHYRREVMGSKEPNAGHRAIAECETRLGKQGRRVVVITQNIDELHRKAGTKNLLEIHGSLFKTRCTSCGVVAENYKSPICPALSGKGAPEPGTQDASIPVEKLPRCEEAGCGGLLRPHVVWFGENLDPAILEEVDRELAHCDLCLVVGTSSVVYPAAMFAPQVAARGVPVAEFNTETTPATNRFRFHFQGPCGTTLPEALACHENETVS
ERp5 block = inhibitors of ERp5-driven insulin aggregation, primary screen, biochemical, turbidity, absorbance 650 nm, single point; Protein disulfide-isomerase A6 (Homo sapiens), Q15084; 90 min; inhibition, % at 9.99 µM; hit rate 0.05% among 350,000;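 active = mean replicate inhibition above about 25%, with every replicate also reaching it, limit read from the data, passing the limit was not always enough; inconclusive = only one of those two criteria met; inactive = neither criterion met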
ERAP1 inh = human ERAP1 aminopeptidase inhibitors, primary screen, biochemical, single point, plate reader. Endoplasmic reticulum aminopeptidase 1 (Homo sapiens), Q9NZ08. recombinant ERAP1, Leu-AMC fluorescence, 60 min. inhibition, % at 10.7 µM. hit rate 0.15% among 340,000;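 active = mean replicate inhibition of at least 30%, or all replicates individually reaching that 30% level; inactive = mean below 30% and not every replicate reaching it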;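 note: 0% = neutral control wells and 100% = L-leucinethiol positive control wells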
HDAC3 inhib = HDAC3 deacetylase inhibitors, primary screen, biochemical, fluorescence, cell-free homogeneous. Histone deacetylase 3 (Homo sapiens), O15379. recombinant HDAC3, fluorogenic peptide/trypsin coupled. inhibition, % at 8.3 µM. hit rate 0.15% among 320,000. AID 2718, 2010; in the data active = inhibition above about 26%, passing the limit was not always enough; inconclusive = no clear call, values can overlap the other calls
PDI turbidity = inhibitors of human PDI, primary screen, biochemical, turbidity, single point, plate reader | Protein disulfide-isomerase (Homo sapiens), P07237 | PDI insulin aggregation turbidity, A650, 90 min | inhibition, % at 10 µM | hit rate 0.052% among 350,000 | AID 588391, 2011;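 active = mean inhibition across replicates of 30% or more, whatever share of single replicates reach that level; inconclusive = mean inhibition below 30% while every single replicate reaches 30%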
An asterisk follows results filed as active; ? = inconclusive; / = no result given; ! = not confirmed by another sample. This is one part of a sample in which hits are shown more often than they occur.

SMILES | SIRT5 block | ERp5 block | ERAP1 inh | HDAC3 inhib | PDI turbidity
C[C@@H]1CN([C@H](C)CO)C(=O)c2cccc(N(C)C)c2O[C@@H]1CN(C)C(=O)NC1CCCCC1 | 27* | 4 | 1 | / | /
C[C@H](CO)N1C[C@H](C)[C@@H](CN(C)C(=O)Cc2ccccc2)OCCCC[C@H](C)Oc2ccc(NC(=O)Nc3ccc4c(c3)OCO4)cc2C1=O | 5 | -4 | -3 | / | /
O=C(O)C1CCCCC1C(=O)Nc1ccc(S(=O)(=O)N2CCCC2)cc1 (stereo not drawn) | 17* | -3 | -6 | 0 | 8
C[n+]1cccc(C(=O)NNC(=O)C23CC4CC(CC(C4)C2)C3)c1 | 1 | -6 | 109* | 12 | -6
Cc1ncc(CO)c(/C=N/NC(=O)c2ccoc2C)c1O | -5 | 5 | 0 | / | -3
C[C@@H]1CN([C@H](C)CO)C(=O)CCCn2nncc2CO[C@@H]1CN(C)Cc1cccc(C(=O)O)c1 | -22 | 1 | 2 | / | /
CCS(=O)(=O)Nc1ccc2c(c1)C(=O)N(C)C[C@@H](OC)[C@@H](C)CN(CCC(F)(F)F)[C@@H](C)CO2 | 0 | -2 | -2 | / | /
CCN1CCN(C(=O)C(C)Nc2ccc(OC)cc2OC)CC1 (stereo not drawn) | 15* | 1 | 1 | -8 | -2
C[C@H](CO)N1C[C@H](C)[C@H](CN(C)S(=O)(=O)c2ccc(Cl)cc2)OCc2ccccc2-c2c(n(C)c3ccccc23)C1=O | 22*! | 2 | 4 | / | -4
C[C@@H]1CCCCO[C@H](CN(C)S(=O)(=O)c2cccs2)[C@@H](C)CN([C@H](C)CO)C(=O)c2cc(NS(=O)(=O)c3cccs3)ccc2O1 | 4 | -4 | 6 | / | /
C[C@@H]1CCCCO[C@@H](CN(C)S(=O)(=O)c2ccccc2)[C@@H](C)CN([C@H](C)CO)C(=O)c2cc(NS(=O)(=O)c3ccc(F)cc3)ccc2O1 | -2 | -10 | -3 | / | -2
CCc1nc(N2[C@@H](C#N)[C@@H](c3ccccc3-c3ccccc3C)[C@@H]2CO)sc1C | -8 | -1 | -1 | / | /
O=C(CCCN1C(=O)/C(=C/c2ccc3c(c2)OCO3)SC1=S)Nc1cccc(C(=O)O)c1 | 3 | -10 | -36 | 6 | 17
COc1ccccc1-[n+]1c(C)cc(/C=C2\Sc3ccccc3N2C)cc1C | 9 | 8 | 15 | ? | -7
Cc1cccc(S(=O)(=O)N(C)C[C@@H]2OCc3ccccc3-c3c(n(C)c4ccccc34)C(=O)N([C@H](C)CO)C[C@@H]2C)c1 | 20* | 4 | 1 | / | /
O=C1CN(S(=O)(=O)Cc2ccccc2)C[C@H]2[C@H](c3ccc(C#Cc4cccc(F)c4)cc3)[C@@H](CO)N12 | -4 | 1 | 1 | / | /
C[C@H]1CCCCO[C@H](CN(C)C(=O)CCC(F)(F)F)[C@@H](C)CN([C@@H](C)CO)C(=O)c2cc(NS(=O)(=O)c3ccc(Cl)cc3)ccc2O1 | 15* | 9 | 0 | / | /
COc1ccc(S(=O)(=O)Nc2ccc3c(c2)C(=O)N([C@@H](C)CO)C[C@H](C)[C@@H](CN(C)C(=O)Nc2ccc(F)cc2)OCCCC[C@@H](C)O3)cc1 | 16* | 0 | 0 | / | /
C[C@@H](NC(=O)C[C@H]1C[C@H]2c3cc(NC(=O)CN(C)C)ccc3O[C@H]2[C@@H](CO)O1)c1ccccc1 | 3 | 3 | -1 | / | /
COc1ccc(C2CC(=O)C(C=NCCO)=C(O)C2)cc1 (stereo not drawn) | 23* | 2 | -2 | -3 | -8
C[C@H](CO)N1C[C@H](C)[C@H](CN(C)C(=O)c2ccccc2)Oc2cc(C#CC3CC3)ccc2S1(=O)=O | -3 | 0 | 4 | / | /
COc1ccc2c3c([nH]c2c1)[C@@H](CO)N(Cc1ccccc1)CC31CN(C(C)=O)C1 | / | 3 | 1 | / | /
Cc1cccc(N2CCN(C(=O)c3ccc4nc[nH]c4c3)CC2)c1C | 31* | -1 | -8 | 0 | -2
C[C@@H]1CCCCO[C@H](CN(C)C(=O)Cc2ccccc2)[C@H](C)CN([C@@H](C)CO)C(=O)c2cc(NC(=O)Nc3ccc4c(c3)OCO4)ccc2O1 | 9 | -5 | -3 | / | /
COc1ccc(-c2cnc3c(c2)C(=O)N([C@@H](C)CO)C[C@H](C)[C@@H](CN(C)Cc2ccc(C(=O)O)cc2)O3)cc1 | 21* | 4 | 0 | / | /
SMILES | SIRT5 block | ERp5 block | ERAP1 inh | HDAC3 inhib | PDI turbidity
C[C@@H]1CN([C@@H](C)CO)C(=O)c2cc(C3=CCCCC3)cnc2O[C@@H]1CN(C)C(=O)c1ccccn1 | 5 | 1 | 3 | / | /
C[C@H]1CN([C@@H](C)CO)C(=O)c2cc(C#CC3CCCCC3)cnc2O[C@@H]1CN(C)S(=O)(=O)c1cccc(F)c1 | 27* | -3 | 0 | / | /
COc1cc(/C=C2\SC(=O)N(CC(=O)Nc3ccc(C)cc3)C2=O)cc(Cl)c1OCC(=O)O | 3 | 5 | 1 | 10 | -1
C[C@H]1CN([C@@H](C)CO)C(=O)c2cc(C#CC3(O)CCCC3)cnc2O[C@@H]1CN(C)C(=O)CC1CC1 | -4 | -6 | -2 | / | /
C[C@@H]1CN([C@H](C)CO)C(=O)c2cc(NS(=O)(=O)c3cccs3)ccc2O[C@@H](C)CCCCO[C@@H]1CN(C)C(=O)Cc1ccccc1 | -5 | -3 | 1 | / | /
Cc1ccc(S(=O)(=O)N(C)C[C@@H]2OCCCC[C@H](C)Oc3ccc(NS(=O)(=O)c4ccccc4)cc3C(=O)N([C@H](C)CO)C[C@@H]2C)cc1 | 21* | 2 | 3 | / | /
Cn1c(=O)[nH]c(=O)c2c1[nH]c(=S)n2Cc1ccc(Cl)cc1 | 1 | -6 | 45* | 7 | 6
Cc1ccccc1NC(=O)Nc1ccc2c(c1)C(=O)N(C)[C@H]1CC[C@@H](CC(=O)NCC3CC3)O[C@@H]1CO2 | 5 | 1 | 2 | / | /
C[C@@H]1CCCCO[C@H](CN(C)S(C)(=O)=O)[C@H](C)CN([C@@H](C)CO)C(=O)c2cc(NC(=O)Nc3ccc4c(c3)OCO4)ccc2O1 | 5 | -1 | -3 | / | /
CC1=C(C(=O)N(C)C)CC(CC(=O)NCc2ccco2)C(=O)N1Cc1ccccc1 (stereo not drawn) | 16* | 3 | 1 | / | -4
Cc1cccc(S(=O)(=O)N2C[C@H](O)COC[C@@H]3O[C@@H](CC(=O)N4CCN(C)CC4)CC[C@H]32)c1 | -3 | -1 | 1 | / | /
O=C(C[C@@H]1CC[C@@H]2[C@H](COC[C@@H](O)CN2CC2CCCCC2)O1)NCC1CC1 | -1 | -4 | -1 | / | /
COC(=O)c1c(NC(=O)C2Cc3ccccc3C(=O)O2)sc2c1CCCC2 (stereo not drawn) | -2 | 7 | -4 | -4 | -12
Cc1ccc(C)c(NS(=O)(=O)c2c(C)nn(C)c2C)c1 | / | / | / | 4 | 37*
C[C@H](CO)N1C[C@H](C)[C@@H](CN(C)C(=O)C2CCCCC2)OCCCC[C@H](C)Oc2ccc(NC(=O)Nc3ccc4c(c3)OCO4)cc2C1=O | 16* | 8 | -1 | / | /
COc1cc(N=c2ssnc2Cl)cc(OC)c1OC | / | / | / | 36* | -15
COc1ccc(NC(=O)Cn2nnc(C(=O)Nc3ccc(F)c(Cl)c3)c2N)cc1 | 15* | 1 | 2 | 3 | -5
